# TGFb SMAD3 inh – blocks TGF-b signaling; Potency, µM (highest dose often 46.1 µM), inactives show top-dose activity, negative = inhibition, hits mostly inhibitors; HepG2 CAGA-GFP TGF-b/SMAD3 reporter, GFP fluorescence, 18 h; TGF-beta stimulated, 500 pg/mL final; 410,000 compounds, 1.2% hits; note: % is set by controls: 0 for no effect and ±100 for the full control effect; nearly all actives have a fitted effect of over 65% in size
#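 GFP signal (ex488/em500-530) from TGF-beta-stimulated HEPG2 CAGA-GFP cells, 500 pg/mL final, 18 h at 37 degrees C in DMEM plus 1% FBS, normalized to unstimulated and DMSO-stimulated controls.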
# ATXN2 expr inh – reduces ATXN2 reporter expression in HEK-293 cells. HEK-293 ATXN2-luciferase reporter, luminescence, 24 h. Potency, µM (series often up to 57 µM), for inactives: at the highest dose activity change, negative = inhibition, usual class: inhibitors. 360,000 compounds, 0.72% hits. AID 1745845; note: % is set by controls: 0 for no effect and ±100 for the full control effect; nearly all actives have a fitted effect of over 55% in size
#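 ATXN2-luciferase reporter cells (luciferase flanked by upstream and downstream ATXN2 gene portions) were treated 24 h at 37 °C with compounds at up to 57 uM. SteadyGlo luminescence gave expression; GF-AFC fluorescence gave viability.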
# A549 viability – A549 cytotoxicity, counter-screen for Nrf2 inhibitors. 390,000 compounds, 0.16% hits. AID 504648. A549 ARE-Fluc cells, CellTiter-Fluor viability, 18-24 h. Potency, µM (highest dose often 46 µM), for the others: at the highest dose activity change, negative = cytotoxicity, most hits filed as inhibitors; note: % is set by controls: 0 for no effect and ±100 for the full control effect
#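 Cytotoxicity counterscreen: CellTiter-Fluor fluorescence was measured in A549 ARE_Fluc cells after 18-24 h of compound exposure in a concentration series. The subsequent BugLite luminescent read reports ARE-luciferase activity.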
# Nrf2 inh – blocks Nrf2 signaling. A549 ARE-Fluc reporter, luciferase luminescence, 18-24 h. Potency, µM (doses to about 46 µM), for the others: at the top dose activity change, negative = inhibition, actives largely listed as inhibitors. 360,000 compounds, 2.1% hits. AID 504444; note: % is set by controls: 0 for no effect and ±100 for the full control effect; nearly all actives have a fitted effect of over 60% in size
#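 A549 ARE_Fluc cells (5000/well, 5% FBS OPTI-MEM) pre-incubated 2 h, then treated with compounds 18-24 h at 37C/5% CO2 in concentration-response. CellTiter-Fluor viability read first; BugLite luciferase luminescence after 15 min at room temperature gives Nrf2 activity.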
# HepG2 viability – HepG2 cytotoxicity, counter-screen for TGF-b inhibitors | Potency, µM (doses to about 46.1 µM), without a hit: at the highest dose activity change, negative = cytotoxicity, hits mostly cytotoxic | HepG2 CAGA-GFP viability, ATP luminescence, 18 h | 410,000 compounds, 0.76% hits
#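 HepG2 CAGA-GFP cells (1000/well, DMEM with 1% FBS) received compound, then TGF-beta at 500 pg/mL final, and were incubated 18 hours at 37 degrees C. Viability was read by CellTiter-Glo luminescence. Media-only wells were set as complete cell-killing and DMSO as no toxicity.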
# S2 tox – viability counter-screen for ATXN expression inhibitors. S2 cells (HEK-293 line with an ATXN2-luciferase reporter) viability, CellTiter-Fluor protease fluorescence, 24 h. Potency, µM (top dose mostly 56.7 µM), actives largely listed as cytotoxic. 400,000 compounds, 0.49% hits; note: nearly all actives have a fitted effect of over 40% in size
# The depositor's hits bear a star; i = inactive; ? = inconclusive; / = no result shown; [ ] = remark or other dose. Sampled rows, rich in hits. Any-hit rate of the full collection: about 3.8%. Calls come from the whole dose curve; as a rule, active = well fitted curve in the direction sought with a large enough effect; inconclusive = small, poorly fitted or top-dose-only effect, or another doubt; inactive = no such curve, though single readings can be large; an effect the other way counts as inactive or inconclusive. Potency is the fitted concentration of half-maximal effect.
SMILES,TGFb SMAD3 inh,ATXN2 expr inh,A549 viability,Nrf2 inh,HepG2 viability,S2 tox
O=C(Cn1c(CO)nc2ccccc21)NCc1ccc2c(c1)OCO2,8.6%,3.7%,-21.1%,-11.5%,21.8%,i
Cc1cc(C)c2c(=N)c3ccccc3n(CCCCCCCCn3c4ccccc4c(=N)c4c(C)cc(C)nc43)c2n1,?,28.2µM*,?,?,-93.5%,?
CCN(CC)CCn1c2ccccc2c2cnc(N)c(C#N)c21,-11.8%,14.1µM*,?,5.17µM*,-5.9%,i
O=C(Nc1ccc(C(=O)O)cc1)Nc1ccc([N+](=O)[O-])cc1,0.3%,17.0%,-10.7%,11.9%,11.6%,i
CCOC(=O)c1nnn(-c2ccccc2)c1C,6.3%,25.5%,-2.5%,?,-15.2%,i
O=C(Nc1ccccn1)c1ccc(S(=O)(=O)N2CCCCCC2)cc1,-5.6%,22.7%,-3.0%,20.9%,-11.0%,i
COc1cc(OC)cc(C(=O)NC(=S)Nc2ccc(NC(=O)c3ccco3)cc2)c1,-3.6%,-22.5%,8.7%,2.6%,-8.3%,i
O=C(N/N=C/c1cc(Cl)ccc1O)c1ccncc1,?,?,-9.6%,-14.9%,12.6µM*,i
Cn1cnnc1SCC(=O)Nc1sc2c(c1C#N)CCCCC2,-4.4%,24.8%,-8.6%[1.84 µM],?,-6.0%,i
COc1ccccc1N1CCN(C(=O)CCCN2C(=O)c3cccc4cccc(c34)C2=O)CC1,?,-15.9%,-3.2%,?,-15.7%,?
Cc1cc(C)c2c(CC(=O)Nc3ccc(S(=O)(=O)N4CCCC(C)C4)cc3)coc2c1 (stereo unspecified),?,-11.6%,-0.5%,-27.2%,-13.0%,i
COc1ccc(-c2noc(CSc3nnc(Cc4ccccc4)n3-c3cccc(C)c3)n2)cc1,?,?,?,23.1µM*,-24.5%,/
O=[N+]([O-])c1cc2ccccc2c(O)c1O,12.4%,/,/,/,3.7%,i
CC/C(=C/c1sc2ccccc2[n+]1CC)SC,-2.6%,-15.6%,5.7%,11.5%,10.0%,i
Cc1cc(Cl)cc(C)c1OCCOCCNCc1ccccc1,?,/,0.9%,2.7%,14.1µM*,?
CC(=O)c1c(C(C)=O)c(C)n(-c2ccc(C)c(NC(=O)c3ccccc3Cl)c2)c1C,?,-1.6%,-8.5%,14.6µM*,-17.1%,i
COc1ccc(-c2csc(NC(C)c3nc4cc(Cl)c(N5CCCCC5)cc4n3CCOCCO)n2)cc1 (stereo unspecified),?,-35.7%,-19.0%,?,-7.4%,?
CC(C)C1Nc2c(O)cc(Cl)c([N+](=O)[O-])c2C2C=CCC21 (stereo unspecified),12.6µM*,?,?,?,-36.4%,?
COCCn1c(=S)[nH]c2cc(C(=O)NC3CCCC(C)C3C)ccc2c1=O (stereo unspecified),-1.5%,/,/,/,0.2%,i
Cc1ccc(C(=O)COC(=O)C(CC(C)C)NC(=O)C2CCC(C)CC2)cc1 (stereo unspecified),30.1%,-5.0%,-22.0%,?,7.4%,i
COc1cc(C2C(C#N)=C(N)N(Nc3ccccc3)C3=C2C(=O)CC(C)(C)C3)ccc1OCc1ccccc1 (stereo unspecified),?,-24.7%,?,23.1µM*,-23.3%,i
COc1ccc(Cl)cc1NC(=O)C1CCCN(c2ncnc3c2nc2n3CCCCC2)C1 (stereo unspecified),4.2%,-12.9%,-3.1%,-1.8%,-10.2%,i
CCOC(=O)CC(C)(C)/C(C)=N/Nc1ccc([N+](=O)[O-])cc1[N+](=O)[O-],-3.2%,/,?,18.4µM*,-13.8%,i
COc1cc(/C=C/C(=O)c2cccc([N+](=O)[O-])c2)cc(OC)c1OC,?,0.0%,5.6%,8.3%,-100.5%,?
CCc1nnc(NC(=O)c2ccc(Cl)c(S(=O)(=O)N3CCc4ccccc4C3)c2)s1,-16.0%,-29.0%,-4.0%,18.4µM*,-3.7%,i
SMILES,TGFb SMAD3 inh,ATXN2 expr inh,A549 viability,Nrf2 inh,HepG2 viability,S2 tox
O=C(/C=C/c1ccccc1[N+](=O)[O-])c1ccccc1Br,?,?,?,16.4µM*,-0.2%,?
NS(=O)(=O)c1cccc(NC(=O)c2cc(=O)c3ccccc3o2)c1,-5.6%,0.2%,-11.7%,-2.0%,2.7%,i
Cc1nc(SCc2cccnc2)[nH]c(=O)c1C,3.5%,/,-2.6%,-5.5%,6.3%,i
O=C(O)c1ccc(Nc2ncc([N+](=O)[O-])cc2[N+](=O)[O-])cc1,-0.7%,-21.8%,18.4µM*,-13.2%,-1.1%,?
O=C(C1CCCN(S(=O)(=O)c2cccc3nsnc23)C1)N1CCc2ccccc2C1 (stereo unspecified),-26.7%,-14.1%,-16.7%,14.6µM*,-17.4%,?
Cc1ccc(-c2csc(=S)n2CC(=O)OCC(=O)NCc2ccco2)cc1,9.5%,43.4%,-19.2%,18.4µM*,-23.3%,i
CCn1c(SCc2nc(-c3cccs3)no2)nnc1-c1c[nH]c2ccccc12,?,?,?,18.4µM*,-25.0%,?
C/C(=N\NC(=O)c1cc(C)oc1C)c1ccc2ccccc2c1,-13.8%,16.7%,1.3%,-12.2%,-9.2%,i
CCOc1ccc(NS(=O)(=O)c2ccc3[nH]c4c(c3c2)CCCC4)cc1,11.2µM*,?,-16.4%,?,11.2µM*,?
Cc1ccc2c(c1)C(=O)C(=O)N2Cc1ccc(C(F)(F)F)cc1,15.8µM*,?,18.0%,17.3%,17.8µM*,28.2µM*
CC1CCN(C2CCN(C(=O)c3ccccc3F)CC2)CC1,-9.3%,-2.4%,5.0%,7.8%,11.2µM*,i
CCCC(O)(c1ccc(Cl)cc1)C(CN1CCOCC1)c1ccccc1 (stereo unspecified),12.6µM*,-15.1%,-0.5%,-1.5%,-70.7%,?
O=C(NNC(=S)Nc1ccc(Cl)cc1Cl)c1ccc(N2CCOCC2)c([N+](=O)[O-])c1,?,-4.3%,-12.1%,5.7%,6.5%,i
COc1ccc(C)cc1NC(=O)c1cc2c(=O)n(Cc3cccnc3)ccc2nc1C,26.5%,1.6%,10.7%,-4.8%,-4.1%,i
COc1ccc(NC(=O)c2ccc(-c3ccccc3)cc2)cc1NS(=O)(=O)c1ccc(F)cc1,-21.2%,?,-4.7%,14.6µM*,20.7%,i
Cn1c(CCN2CCN(c3ccccn3)CC2)nc2cc(NC(=O)COc3ccccc3)ccc21,?,/,-3.6%,23.1µM*,-17.6%,?
COc1cc(C(=O)OCC(=O)Nc2ccccc2)cc2c1OCCO2,-13.0%,/,/,/,0.1%,?
COC(=O)[C@@]1(Cc2ccccc2)[C@@H]2C(=CC(=O)[C@H]2CC(=O)C(=O)N(C)C)CN1C(=O)c1ccccc1,?,28.2µM*,?,?,-51.3%,20µM*

# Bioassay records: PubChem BioAssay, National Center for Advancing Translational Sciences (NCATS)
